CHX counter = affects cycloheximide protein synthesis inhibition readout, counter-screen | cell reporter, cycloheximide protein synthesis inhibition counterscreen | max response, % | 300,000 tested, 12% active | AID 2314; in the data active means max response mostly above about 13%, no sharp cut-off; inactive means mostly below about 14%; further: read at 38.3 µM for the half of the compounds with a filed dose; 0% is about no effect
Shiga inhibitor = inhibitors of Shiga toxin in Vero cells; Vero cells, Shiga toxin protein synthesis inhibition reporter; inhibition, % at 38.7 µM; 290,000 tested, 9.2% active; AID 2315; in the data active means inhibition mostly above about 28%, no sharp cut-off; inactive means mostly below about 43%; further: 0% is about no effect
NS1 function inh = blocks influenza NS1 protein function. Potency, µM (top dose mostly 46.1 µM), for inactives: at the highest dose activity, positive = more growth. 270,000 tested, 0.4% active; calls by dose curve; further: potency means the concentration at half of the fitted maximal effect; actives are rising curves; nearly all actives have a fitted effect of over 50% in size
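A cell-based growth assay was used: compounds that relieve NS1-induced slow growth of budding yeast raise OD600. Assay medium was yeast nitrogen base with ammonium sulphate and -URA supplement, pH 6.0, with 2% galactose.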
Sm TGR block = inhibitors of Schistosoma mansoni thioredoxin glutathione reductase; purified TGR, DTNB reduction, TNB absorbance 405 nm; Potency, µM (highest dose often 114 µM), for inactives: top-dose activity change, negative = inhibition, hits mostly inhibitors; 360,000 tested, 3% active; AID 485364; Q962Y6; further: potency means the concentration at half of the fitted maximal effect; on the % scale 0 is the no-effect control and ±100 the full control effect; nearly all actives have a fitted effect of over 60% in size
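First, TGR (20 nM dispensed) and NADPH were mixed with compound. Second, a 15 min room-temperature incubation followed. Third, further NADPH and then DTNB were added to start the reaction. Finally, TNB absorbance was monitored kinetically.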
Pf growth 96h = inhibits malaria parasite growth, 96 h. Potency, µM (series often up to 28.7 µM), without a hit: at the highest dose activity change, negative = inhibition, most hits filed as inhibitors. P. falciparum luciferase reporter growth, 96 h. 320,000 tested, 6.9% active; further: potency means the concentration at half of the fitted maximal effect; on the % scale 0 is the no-effect control and ±100 the full control effect
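Readout is luminescence from an integrated firefly luciferase in P. falciparum. Red cells, 2% hematocrit and 0.05% parasitemia final, were cultured with compound through two parasite generations (96 hours) at 37 C, 5% CO2.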
Pf growth 48h = P. falciparum growth inhibition at 48 hours (one generation); P. falciparum luciferase growth in erythrocytes, 48 h; Potency, µM (series often up to 28.7 µM), without a hit: at the top dose activity change, negative = inhibition, most hits filed as inhibitors; 310,000 tested, 5.9% active; AID 504832; further: potency means the concentration at half of the fitted maximal effect; on the % scale 0 is the no-effect control and ±100 the full control effect
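Parasite viability was followed by luminescence of a genomically integrated firefly luciferase. Cultures held 0.1% parasitemia at 2% hematocrit (final), incubated under 5% CO2 at 37 C.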
Starred values were filed as active, the others as inactive; ? = inconclusive; nt = no result given; [ ] = dose if it differs, or a comment. This is a sample that favours compounds with a hit; in the whole collection about 21% have one here. Unless noted, the call rests on the fitted dose curve; in most records, active means well fitted curve in the direction sought with a large enough effect; inconclusive means small, poorly fitted or top-dose-only effect, or another doubt; inactive means no such curve, though single readings can be large; an effect the other way counts as inactive or inconclusive.

SMILES	CHX counter	Shiga inhibitor	NS1 function inh	Sm TGR block	Pf growth 96h	Pf growth 48h
CCCn1c(C)nnc1SCC(=O)NC1CCCCC1	-2.4	-9.5	2.5%	-16.3%	18.5%	29.7%
CC(C)CCNC(=O)C(c1ccncc1)N(C(=O)Cn1nnc(-c2ccc(F)cc2)n1)c1ccccc1F (centres undefined)	2.2	-4.8	nt	3.0%	6.57µM*	?
O=C(Cc1ccc(Br)cc1)Nc1cccc(Cl)c1	20.6*	21.6	nt	14.0%	-7.5%	5.8%[5.75 µM]
Cc1cccc(OCCn2cccc2/C=C2/C(=O)NC(=O)N(Cc3ccco3)C2=O)c1	14.1	21.0	8.7%	3.98µM*	-6.2%	-7.4%
O=C(CSc1nc2ccccc2c(=O)n1CCC(=O)NC1CCCCC1)Nc1ccccc1Cl	nt	nt	nt	4.5%	nt	nt
Cc1ccc(OCCSc2nc3ccccc3n2CC(=O)N2CCOCC2)cc1C	nt	nt	nt	5.9%	nt	nt
Cc1ccc(C(=O)/C=C/N(C)C)o1	15.7	26.1	-0.8%	-0.2%	-2.4%	13.1%
N#C/C(=C/c1cn(-c2ccccc2)nc1-c1cccc(OCc2ccc(F)cc2)c1)C(=O)NCCCn1ccnc1	9.1	15.1	?	-2.4%	2.08µM*	3.7µM*
CC1=C(C(=O)Nc2cccc(C(F)(F)F)c2)C2(CCN(C(C)C)CC2)OC1=O	nt	nt	nt	-0.7%	nt	nt
O=C1NN(c2ccc(F)cc2)C(=O)/C1=C\C=C\c1ccco1	-2.1	8.6	22.1%	?	1.65µM*	-1.3%
CCOC(=O)Cc1csc(N/C(=N/S(=O)(=O)c2cc(Br)ccc2OCC)c2ccccc2)n1	-3.5	-2.2	8.8%	-0.9%	11.2%	-2.2%
COc1cc(NC(=O)c2ccc(-n3cnc4cccnc43)cc2)cc(OC)c1	nt	nt	nt	3.2%	nt	nt
CN(C(=O)c1ccc(NC(=O)Cc2ccc(NC(=O)C3CCCN(C(=O)C4CCC4)C3)cc2)cc1)C1CC1 (centres undefined)	nt	nt	nt	5.5%	?	?
Cc1nc2c(ccc3nc(NC(=O)C4CC4)sc32)s1	52.4*	84.8*	nt	7.1%	9.8%	34.6%
CC(=O)[C@@H]1[C@@H]2C(=O)N(Cc3ccccc3)C(=O)[C@@H]2C2c3ccccc3C=CN21 (some centres undefined)	-3.3	-5.9	?	44.7µM*	-2.0%[5.75 µM]	?
COc1cc(-c2c(C#N)c(N)nc3c2c(C)nn3-c2ccc(C)c(C)c2)cc(OC)c1OC	10.5	12.0	?	0.2%	-22.3%[5.75 µM]	4.65µM*
COc1ccc2c(=O)c3c(=O)n(Cc4ccco4)c(-c4ccc(C)cc4)nc3oc2c1	-0.7	31.8	-99.0%	31.6µM*	13.8%	?
Cc1ccc(NS(=O)(=O)c2ccc(Cl)c(C(=O)Nc3ccccc3-c3nc4ccccc4[nH]3)c2)cc1C	9.5	22.2	?	4.6%	11.7µM*	10.4µM*
COc1cc(/C=N/NC(=O)c2ccccc2NS(=O)(=O)c2cccs2)ccc1O	nt	nt	nt	-4.5%	?	?
Cc1cccc2c1NC(=O)/C2=C\C(=O)c1cccs1	15.2*	-7.1	-44.6%	-1.4%	-24.8%	nt
O=C(c1cnc(N2CCCCC2)c2ccccc12)N1CCN(c2ccccc2F)CC1	nt	nt	nt	0.4%	nt	nt
CN(C(=O)Nc1cccc(C(F)(F)F)c1)C1CCCCC1	-2.8	16.9	0.7%	-13.2%	45.5%	20.4%
CCOc1cccc2cc(S(=O)(=O)c3ccccc3F)c(=O)oc12	nt	nt	nt	-4.6%	nt	nt
OCc1cn(-c2ccccc2)nc1-c1ccc2c(c1)OCCO2	45.0*	101.1*	-58.7%	3.5%	84.1%	195.4%
CC1=C(C)CC(C(=O)NNC(=O)c2csc(C)c2C)C(C(=O)O)C1 (centres undefined)	20.9*	79.3*	12.8%	2.7%	-3.0%	1.7%
C/C(N)=C(/C#N)C(=O)COC(=O)c1oc2ccccc2c1COC(C)C	-5.3	-3.7	nt	-7.4%	?	-10.1%
CCCc1ccc(C(=O)/C=C/N(C)C)cc1	13.5*	41.7*	-3.4%	3.6%	18.2%	289.7%
COc1ccc(Nc2nc(C(=O)N3CCc4ccccc4C3)cs2)cc1	4.9	-19.7	9.1%	8.5%	-27.3%	?
CCCCN(Cc1nc2ccccc2c(=O)[nH]1)C(=O)COc1ccc(F)cc1Cl	nt	nt	nt	-2.0%	3.7µM*	2.62µM*
